Legend:
Conditions in all cases: concentration: 1 μM, replicates: in singlicate; n = 1
NEK11 = tested on: NEK11
NEK1 = tested on: NEK1
NEK2 = tested on: NEK2
NEK3 = tested on: NEK3
NEK4 = tested on: NEK4
NEK5 = tested on: NEK5
NEK6 = tested on: NEK6
NEK7 = tested on: NEK7
NEK9 = tested on: NEK9
NIK = tested on: T1, NIK
T1 construct: gene MAP3K14

NIM1 = tested on: T2, NIM1
T2 construct: gene MGC42105

NLK = tested on: NLK
OSR1 = tested on: T3, OSR1
T3 construct: gene OXSR1

PAK1 = tested on: PAK1
PAK2 = tested on: PAK2
PAK3 = tested on: PAK3
PAK4 = tested on: PAK4
PAK6 = tested on: PAK6
PAK7 = tested on: PAK7
PCTK1 = tested on: T4, PCTK1
T4 construct: gene CDK16
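Further: KINOMEscan kinase panel screen.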

Row | Compound | %Inh (NEK11) [%] | %Inh (NEK1) [%] | %Inh (NEK2) [%] | %Inh (NEK3) [%] | %Inh (NEK4) [%] | %Inh (NEK5) [%] | %Inh (NEK6) [%] | %Inh (NEK7) [%] | %Inh (NEK9) [%] | %Inh (NIK) [%] | %Inh (NIM1) [%] | %Inh (NLK) [%] | %Inh (OSR1) [%] | %Inh (PAK1) [%] | %Inh (PAK2) [%] | %Inh (PAK3) [%] | %Inh (PAK4) [%] | %Inh (PAK6) [%] | %Inh (PAK7) [%] | %Inh (PCTK1) [%]
1 | O=C(O)C(F)(F)F.O=c1[nH]ccc2nc(N[C@@H]3CCNC3)nc(Nc3ccc4c(c3)S(=O)(=O)CC4)c12 [GSK2181306] | 0 | 6 | 46 | 8 | 16 | 0 | 3 | 5 | 19 | 77 | 67 | 28 | 76 | 97.2 | 95.2 | 99.9 | 99.5 | 94.6 | 99.9 | 85
2 | Cc1ccc(Nc2ccnc(Nc3ccc(C)c(F)c3)n2)cc1O.Cl [GW582868] | 3 | 0 | 1 | 10 | 7 | 4 | 0 | 0 | 0 | 10 | 3 | 62 | 8 | 0 | 0 | 0 | 0 | 0 | 0 | 0
3 | Cc1ccc(O)cc1Nc1ccnc2cc(-c3ccc(CN4CCCCC4)o3)ccc12 [GW557777] | 0 | 0 | 11 | 3 | 0 | 0 | 0 | 9 | 0 | 0 | 0 | 19 | 0 | 24 | 23 | 0 | 13 | 21 | 7 | 0
4 | COc1ccc(C)c(Nc2ccnc(Nc3ccc(-c4cnc[nH]4)cc3)n2)c1.Cl [GW784041] | 0 | 0 | 2 | 7 | 0 | 14 | 0 | 4 | 0 | 0 | 0 | 13 | 0 | 0 | 12 | 20 | 6 | 10 | 0 | 0
5 | CN1CCN(Cc2ccc(NC(=O)Nc3ccc(N(C)c4ccnc(Nc5ccc(CS(C)(=O)=O)cc5)n4)cc3)cc2)CC1.Cl [GW827654] | 19 | 45 | 0 | 16 | 24 | 98.3 | 3 | 30 | 49 | 0 | 42 | 0 | 0 | 24 | 65 | 62 | 98.4 | 34 | 51 | 22
6 | COc1cc(Nc2nccc(N3CCC(NC(=O)Nc4ccc5c(c4)OCO5)C3)n2)cc(OC)c1OC (stereo not shown) [GSK1379766] | 0 | 46 | 20 | 45 | 26 | 100 | 18 | 29 | 21 | 20 | 4 | 0 | 0 | 0 | 0 | 0 | 0 | 0 | 4 | 16
7 | CCNC(=O)/C=C/c1n[nH]c2cc(Sc3ccccc3C(=O)NC)ccc12 | 0 | 0 | 0 | 26 | 0 | 5 | 38 | 0 | 0 | 0 | 2 | 57 | 0 | 0 | 0 | 0 | 0 | 4 | 20 | 7
8 | CCNc1nccc(-c2c(-c3ccc(F)cc3)ncn2C2CCN(C)CC2)n1 | 0 | 1 | 0 | 0 | 0 | 5 | 0 | 1 | 0 | 0 | 0 | 95 | 0 | 7 | 8 | 0 | 2 | 30 | 0 | 0
9 | Cl.Cl.NC(CNC(=O)c1cc(Br)c(-c2ccnc3[nH]ccc23)s1)c1ccccc1 (stereo not shown) [GSK1322949] | 0 | 54 | 0 | 5 | 0 | 16 | 0 | 0 | 23 | 11 | 65 | 22 | 34 | 32 | 36 | 67 | 0 | 16 | 46 | 21
10 | Nc1ncnc2scc(-c3ccc(NC(=O)Cc4cc(F)ccc4F)cc3)c12.O=C(O)C(F)(F)F [SB-731254-M] | 36 | 20 | 24 | 35 | 16 | 47 | 3 | 0 | 20 | 0 | 0 | 4 | 11 | 7 | 32 | 46 | 0 | 0 | 1 | 2
11 | Fc1cc(Cl)ccc1Nc1ccnc2cc(-c3ccc(CN4CCSCC4)o3)ccc12 [GW560106] | 22 | 0 | 1 | 5 | 0 | 9 | 0 | 0 | 5 | 28 | 23 | 30 | 0 | 8 | 4 | 45 | 0 | 0 | 0 | 0
12 | Cn1cc(-c2ccc3c(c2)CCN3C(=O)Cc2cc(F)cc(C(F)(F)F)c2)c2c(N)ncnc21 [GSK2635225] | 8 | 9 | 18 | 0 | 13 | 0 | 6 | 0 | 25 | 15 | 20 | 14 | 0 | 13 | 0 | 16 | 2 | 4 | 16 | 7
13 | COc1cccc2c(-c3ccncc3)c(-c3ccc(F)cc3)nn12 [GW468513] | 0 | 0 | 0 | 0 | 4 | 7 | 0 | 0 | 0 | 0 | 14 | 86 | 7 | 0 | 10 | 61 | 0 | 0 | 0 | 0
14 | COc1cccc(-c2nc(-c3ccccc3)[nH]c2-c2ccncc2)c1 [SB-610250] | 26 | 100 | 0 | 11 | 16 | 1 | 4 | 0 | 4 | 0 | 40 | 89 | 0 | 23 | 32 | 16 | 0 | 0 | 0 | 5

From article PMC5540273 (PLoS ONE, 2017)
